# Several values for one entry are separate records, joined by “and”; a condition that tells them apart may be missing. Equal values may be shown once. Compounds without any hit were thinned out: in the full panel of roughly 83,000, 20% have a hit.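 Activity criterion: percent growth below 10, measured after cells in 96-well plates were exposed to a single compound concentration for 48 hours.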 Values without a mark were called inactive. Activity calls are given as the source filed them.
# Tested on: SK-OV-3 ovarian
# Experiment: NCI-60 one-dose screen, 48 h (100 = growth as untreated, 0 = no growth, -100 = all killed)
# Conditions: 10 µM unless noted
row,SMILES,growth
1,CCOC(=O)C1C(C=C(C)C)C1(C)C (configuration not stated),105%
2,N[C@@H](CCC(=O)CCl)C(=O)O,108% [20 µM]
3,Oc1ccc(O)c(Cl)c1,108% and 105%
4,CC(C)c1cccc(C(C)C)c1O,113% and 96.9%
5,N#CC(C#N)=C(C#N)C#N,109%
6,CC(C)CCC1C(=O)NC(=O)NC1=O,88.2%
7,COc1ccc(N)cc1N,100%
8,CC1OC(=O)C(C(C)C)NC(=O)C(C(C)C)OC(=O)C(C(C)C)NC(=O)C(C)OC(=O)C(C(C)C)NC(=O)C(C(C)C)OC(=O)C(C(C)C)NC(=O)C(C)OC(=O)C(C(C)C)NC(=O)C(C(C)C)OC(=O)C(C(C)C)NC1=O (configuration not stated),-13.3% (active)
9,C[C@H](O)CCC(=O)c1ccoc1,113%
10,CCCCCCCCCCCCCCCCCC1OCC(COC(=O)O[C@@H](C(=O)O[C@H]2C[C@@]3(O)[C@@H](OC(=O)c4ccccc4)[C@@H]4[C@]5(OC(C)=O)CO[C@@H]5C[C@H](O)[C@@]4(C)C(=O)[C@H](OC(C)=O)C(=C2C)C3(C)C)[C@@H](NC(=O)c2ccccc2)c2ccccc2)O1 (some centres not stated),49.5%
11,O=c1[nH]c(=O)[nH]c(=O)[nH]1,110%
12,O=CC1(c2ccccc2)CCN(Cc2ccccc2)CC1,114%
13,CC(=O)c1cccc(S(=O)(=O)F)c1,109%
14,CC(=O)Nc1nc2c(s1)C1=CC[C@H]3[C@@H]4CC[C@H](OC(C)=O)[C@@]4(C)CC[C@@H]3[C@@]1(C)CC2,68.4%
15,CC1=CC(=O)CCC12CCOC2=O (configuration not stated),101%
16,CCC1CCC(=O)O1 (configuration not stated),95.2% and 119%
17,CN(C)C(=S)SSC(=S)N(C)C,122% and 113%
18,ClC1OC(Cl)(Cl)C(Cl)(Cl)OC1(Cl)Cl (configuration not stated),111%
19,COc1ccc(N)cc1OC,113%

# Tested on: IGROV1 ovarian
# Experiment: as above
# Conditions: 10 µM unless noted
row,SMILES,growth
1,N#CC(C#N)=Cc1cccc(F)c1,112%
2,[N-]=[N+]=CC(=O)CCC(=O)C=[N+]=[N-],49.2%
3,O=[N+]([O-])c1ccc2scc3c4ccccc4nc-3c2c1,-59% (active)
4,Cc1cc(NC(=O)NCCCOc2ccc(N3C(N)=NC(N)=NC3(C)C)cc2Cl)ccc1S(=O)(=O)F,25%
5,Nc1c(Cl)c(Cl)nc(C(=O)O)c1Cl,29.9%
6,Cn1cc(C(=O)C[n+]2ccccc2)c2ccccc21,103%
7,Nc1nc(=S)nc(N)[nH]1,87.6%
8,C[C@]12CCC(=O)C[C@@H]1CC[C@@H]1[C@@H]2CC[C@]2(C)[C@@H](OC(=O)N(CCCl)N=O)CC[C@@H]12,-29.7% (active)
9,NC1CN2CCC1CC2 (configuration not stated),102%
10,O=C(O)C1C(C(=O)O)C2(Cl)C(Cl)=C(Cl)C1(Cl)C2(Cl)Cl (configuration not stated),109% and 118%
11,O=C1NC(=O)C(=C/C=C/c2ccccc2)C(=O)N1,7.61% (active)
12,c1ccc(CCN2CCCCC2)nc1,107%
13,O=[N+]([O-])c1cc(Br)c(O)c(Br)c1,111%
14,Cc1cc(Br)c([N+](=O)[O-])cc1[N+](=O)[O-],110%
15,C[C@]12CC[C@@H](OC(=O)N(CCCl)N=O)C[C@@H]1CC[C@@H]1[C@@H]2CC[C@]2(C)C(=O)CC[C@@H]12,-13.9% (active)
16,CCOC(=O)C1C(C=C(C)C)C1(C)C (configuration not stated),120%
17,N[C@@H](CCC(=O)CCl)C(=O)O,99.5% [20 µM]

row,SMILES,growth
1,Oc1ccc(O)c(Cl)c1,107% and 108%
2,CC(C)c1cccc(C(C)C)c1O,107%
3,N#CC(C#N)=C(C#N)C#N,108%
4,CC(C)CCC1C(=O)NC(=O)NC1=O,96%
5,CC1OC(=O)C(C(C)C)NC(=O)C(C(C)C)OC(=O)C(C(C)C)NC(=O)C(C)OC(=O)C(C(C)C)NC(=O)C(C(C)C)OC(=O)C(C(C)C)NC(=O)C(C)OC(=O)C(C(C)C)NC(=O)C(C(C)C)OC(=O)C(C(C)C)NC1=O (configuration not stated),-25% (active)
6,C[C@H](O)CCC(=O)c1ccoc1,113%
7,CCCCCCCCCCCCCCCCCC1OCC(COC(=O)O[C@@H](C(=O)O[C@H]2C[C@@]3(O)[C@@H](OC(=O)c4ccccc4)[C@@H]4[C@]5(OC(C)=O)CO[C@@H]5C[C@H](O)[C@@]4(C)C(=O)[C@H](OC(C)=O)C(=C2C)C3(C)C)[C@@H](NC(=O)c2ccccc2)c2ccccc2)O1 (some centres not stated),47.6%
8,O=c1[nH]c(=O)[nH]c(=O)[nH]1,68.2%
9,O=CC1(c2ccccc2)CCN(Cc2ccccc2)CC1,108%
10,CC(=O)c1cccc(S(=O)(=O)F)c1,103%
11,CC(=O)Nc1nc2c(s1)C1=CC[C@H]3[C@@H]4CC[C@H](OC(C)=O)[C@@]4(C)CC[C@@H]3[C@@]1(C)CC2,62.5%
12,CC1=CC(=O)CCC12CCOC2=O (configuration not stated),108%
13,CCC1CCC(=O)O1 (configuration not stated),105% and 110%
14,CN(C)C(=S)SSC(=S)N(C)C,99.1%
15,ClC1OC(Cl)(Cl)C(Cl)(Cl)OC1(Cl)Cl (configuration not stated),104%
16,COc1ccc(N)cc1OC,107%

# From PubChem BioAssay (NCI)
